Calls of active or inactive are those of the source. Unless noted, no rule for the calls is given here.
How the values were obtained:
[1] = resazurin metabolic signal in HepG2 cells – cell-based, resazurin fluorescence, 24 h, PK04 Diversity Set, profiling panel (AID 1172); settings: HepG2 viability, higher = more signal
[2] = budding yeast growth changes without added modifier – OD600, strain BY4716, 24 h, basal condition, primary screen (AID 1173); settings: S. cerevisiae BY4716 growth, OD600, 24 h; higher = more signal, called active from +8 up or from −8 down
[3] = viability profiling in MM1S myeloma cells – cell-based, resazurin fluorescence, basal, 24 h, PK04 Diversity Set, profiling panel (AID 1174); settings: higher = more signal, called active from +8 up or from −8 down;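 also: MM1S multiple myeloma cell line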
[4] = molecular target: Dihydroorotate dehydrogenase (quinone), mitochondrial (Plasmodium falciparum (isolate 3D7)) (UniProt Q08210); assay: inhibition of P. falciparum DHODH – biochemical, C-terminal His tag, absorbance 600 nm, primary screen (AID 1175); settings: PfDHODH enzyme, DCIP absorbance 600 nm; higher = more signal, called active from +8 up or from −8 down;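 also: recombinant parasite enzyme with a five histidine tag at its C terminus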
Dihydroorotate dehydrogenase (quinone), mitochondrial (Plasmodium falciparum (isolate 3D7)), sequence (Q08210 whole entry, looked up): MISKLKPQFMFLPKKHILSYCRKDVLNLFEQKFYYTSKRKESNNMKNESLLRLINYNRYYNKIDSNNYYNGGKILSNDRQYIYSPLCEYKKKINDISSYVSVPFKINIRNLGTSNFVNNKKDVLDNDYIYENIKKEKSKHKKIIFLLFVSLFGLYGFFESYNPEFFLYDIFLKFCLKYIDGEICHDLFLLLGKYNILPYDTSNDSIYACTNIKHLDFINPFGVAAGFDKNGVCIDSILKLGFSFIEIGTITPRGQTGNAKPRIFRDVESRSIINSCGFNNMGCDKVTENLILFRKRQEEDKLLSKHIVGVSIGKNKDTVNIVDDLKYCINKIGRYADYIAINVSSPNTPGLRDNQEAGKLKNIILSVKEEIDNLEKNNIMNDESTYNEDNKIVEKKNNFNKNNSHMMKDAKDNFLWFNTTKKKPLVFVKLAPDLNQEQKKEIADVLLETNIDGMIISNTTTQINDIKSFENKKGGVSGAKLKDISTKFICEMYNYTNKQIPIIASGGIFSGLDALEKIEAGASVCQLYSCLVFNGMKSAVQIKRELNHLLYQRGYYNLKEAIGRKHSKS

[5] = inhibition of PAO1 biofilm formation – strain PAO1, LB-PBS medium, absorbance 600 nm, primary screen (AID 1176); settings: P. aeruginosa PAO1 growth/biofilm, A600, 12 h; higher = more signal
[6] = growth modulation of vineyard yeast isolate – strain RM11-1a, OD600, basal, 24 h, primary screen (AID 1177);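 also: cultures grown under basal conditions with no added stressor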; settings: S. cerevisiae RM11-1a growth, OD600, 24 h; higher = more signal, called active from +8 up or from −8 down
[7] = growth of efflux-deficient E. coli DRC39 – strain DRC39, OD650, 24 h, E. coli filamentation inducers, primary screen (AID 1178);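 also: growth measured as culture turbidity by optical density at 650 nm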; settings: E. coli DRC39 acrAB, higher = more signal, called active from +8 up or from −8 down
[8] = growth of efflux-deficient E. coli DRC39 – strain DRC39, OD650, 48 h, E. coli filamentation inducers, primary screen (AID 1179);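 also: screen aims at cell division blockers that make cells filament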; settings: E. coli DRC39 delta-acrAB growth, higher = more signal, called active from +8 up or from −8 down
[9] = viability profiling in RPMI8226 myeloma cells – cell-based, resazurin fluorescence, basal, 24 h, PK04 Diversity Set, profiling panel (AID 1180); settings: higher = more signal;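 also: RPMI8826 multiple myeloma cell line at 5000 cells per well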
[10] = molecular target: E3 ubiquitin-protein ligase XIAP (Homo sapiens) (UniProt P98170); assay: small molecules binding XIAP protein – biophysical, small-molecule microarray, fluorescence 635 nm, primary screen (AID 1181); settings: higher = more signal;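 also: score merges 667 nm emission and signal to noise over triplicate slides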
E3 ubiquitin-protein ligase XIAP (Homo sapiens), sequence (P98170 whole entry, looked up, the tested form may be a part): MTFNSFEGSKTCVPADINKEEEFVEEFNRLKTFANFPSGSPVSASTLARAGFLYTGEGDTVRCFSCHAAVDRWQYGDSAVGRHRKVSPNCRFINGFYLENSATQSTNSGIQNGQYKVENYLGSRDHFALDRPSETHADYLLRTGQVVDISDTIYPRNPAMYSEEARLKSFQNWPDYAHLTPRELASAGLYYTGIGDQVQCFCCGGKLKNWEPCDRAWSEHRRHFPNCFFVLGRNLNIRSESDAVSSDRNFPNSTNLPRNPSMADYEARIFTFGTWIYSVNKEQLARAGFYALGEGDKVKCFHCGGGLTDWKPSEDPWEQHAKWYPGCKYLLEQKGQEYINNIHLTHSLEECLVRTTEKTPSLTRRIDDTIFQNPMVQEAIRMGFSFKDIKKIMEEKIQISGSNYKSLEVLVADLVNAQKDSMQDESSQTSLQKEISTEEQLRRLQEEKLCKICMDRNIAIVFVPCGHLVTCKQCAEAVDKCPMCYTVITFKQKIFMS

[11] = system: XIP peptide (Xip251-270) binding; assay: XIP fragment 251-270 binding compounds – biochemical, small-molecule microarray, fluorescence 635/667 nm, 0.1 µg/mL protein, primary screen (AID 1182); settings: fluorescent protein binding, 635 nm, higher = more signal, called active from +8 up or from −8 down
XIP peptide (Xip251-270) = assay: compounds binding XIP fragment 251-270 – biochemical, small-molecule microarray, fluorescence 635/667 nm, 0.5 µg/mL protein, primary screen (AID 1183); settings: fluorescence 635 nm, higher = more signal
[12] = blood-stage malaria parasite viability loss – strain 3D7, DAPI fluorescence, 100 nL, primary screen (AID 1184);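 also: parasites grown inside human red blood cells in medium with human serum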; settings: P. falciparum 3D7 growth, 3 d, higher = more signal
[13] = molecular target: Homeobox protein Hox-A13 (Mus musculus) (UniProt Q62424); assay: disruptors of Hoxa13 oligonucleotide interaction – biochemical, fluorescence polarization, labeled oligonucleotide, primary screen (AID 1185); settings: Hoxa13:DNA binding, 15 min, higher = more signal, called active from +8 up or from −8 down
Homeobox protein Hox-A13 (Mus musculus), sequence (Q62424 whole entry, looked up): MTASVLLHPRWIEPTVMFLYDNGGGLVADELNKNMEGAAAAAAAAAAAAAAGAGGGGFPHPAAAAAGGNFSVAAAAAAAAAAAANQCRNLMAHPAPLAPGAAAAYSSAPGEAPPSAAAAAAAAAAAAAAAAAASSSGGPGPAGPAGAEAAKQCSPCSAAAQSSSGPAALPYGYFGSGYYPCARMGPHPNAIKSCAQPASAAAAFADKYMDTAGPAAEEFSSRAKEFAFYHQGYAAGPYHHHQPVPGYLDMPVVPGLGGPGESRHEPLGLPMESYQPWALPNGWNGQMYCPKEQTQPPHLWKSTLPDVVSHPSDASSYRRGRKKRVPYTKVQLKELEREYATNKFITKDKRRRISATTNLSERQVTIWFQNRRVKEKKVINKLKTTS

[14] = blockers of DNA damage checkpoint Chk1 activation – imaging, HeLa, hydroxyurea, phospho-Chk1 antibody, percent positive cells, primary screen (AID 1186); settings: hydroxyurea-induced phospho-Chk1 immunofluorescence imaging, higher = more signal
[15] = blockers of DNA damage checkpoint Chk1 activation – imaging, HeLa, hydroxyurea, phospho-Chk1 nuclear intensity, primary screen (AID 1187); settings: hydroxyurea-induced phospho-Chk1 immunofluorescence imaging, higher = more signal

SMILES	z-score [1]	z-score [2]	z-score [3]	composite z-score [4]	z-score [5]	z-score [6]	z-score [7]	z-score [8]	z-score [9]	composite z-score [10]	composite z-score [11]	composite z-score (XIP peptide (Xip251-270))	z-score [12]	z-score [13]	z-score [14]	z-score [15]
COc1ccc(C(O)C2C=CC3C(=O)N(C)C(=O)C3N2Nc2ccc([N+](=O)[O-])cc2[N+](=O)[O-])cc1OCc1ccccc1 (stereo not drawn)	-0.448	0.944 (inactive)	-1.27 (inactive)	0.37 (inactive)	-0.0067 (inactive)	0.371 (inactive)	-0.98 (inactive)	-0.383 (inactive)	-1.39	0.165	-0.237 (inactive)	0.753	0.664	-2.98 (inactive)	0.47 (inactive)	0.219 (inactive)
O=C1C2C=CC(C(O)c3ccc([N+](=O)[O-])cc3)N(Nc3ccccc3)C2C(=O)N1c1ccccc1 (stereo not drawn)	-0.849	-2.61 (inactive)	-0.952 (inactive)	-1.03 (inactive)	0.791 (inactive)	-0.453 (inactive)	-0.46 (inactive)	-0.253 (inactive)	-1.81	-0.0085	0.392 (inactive)	0.467	0.45	-4.48 (inactive)	0.226 (inactive)	-0.168 (inactive)
COCCOC(=O)N1C(=O)[C@@]2(c3ccccc31)[C@H](c1ccc(OCCO)cc1)N1[C@H](c3ccccc3)[C@H](c3ccccc3)OC(=O)[C@H]1[C@@H]2C(=O)N1CCN(c2ncccn2)CC1	0.19	1.03 (inactive)	-0.268 (inactive)	-0.0117 (inactive)	1.89 (inactive)	2.29 (inactive)	-0.441 (inactive)	-0.849 (inactive)	0.603	0.0548	0.522 (inactive)	0.772	-2.33	-0.376 (inactive)	0.0223 (inactive)	0.242 (inactive)
CC(C)C[C@H]1NC(=O)[C@H](Cc2ccccc2)NC(=O)[C@@]23C(=O)N[C@@H](Cc4ccccc4)C2[C@H](C)[C@@]2(C)O[C@H]2C3/C=C/C/C=C\CNC1=O (stereo partly drawn)	-0.59	-0.396 (inactive)	-0.263 (inactive)	-0.228 (inactive)	0.519 (inactive)	-0.711 (inactive)	-0.437 (inactive)	-0.231 (inactive)	-0.0041	-0.17	0.252 (inactive)	0.718	-0.799	-7.8 (inactive)	-0.157 (inactive)	0.005 (inactive)
CCCCCN1CC=CC23O[C@@H]4C=CCOC(=O)[C@@H]4[C@H]2C(=O)N(CCCCCO)[C@@H]3C1=O (stereo partly drawn)	0.773	-0.284 (inactive)	-0.295 (inactive)	-1.09 (inactive)	0.441 (inactive)	-0.196 (inactive)	-0.151 (inactive)	-0.352 (inactive)	0.0715	-0.244	0.213 (inactive)	-0.228	-0.423	-3.88 (inactive)	-0.845 (inactive)	-0.498 (inactive)
COc1ccc(CCNC(=O)[C@@]2(C)c3ccccc3C(=O)N(Cc3cc(C(F)(F)F)cc(C(F)(F)F)c3)[C@H]2c2ccc(CO)cc2)cc1	0.0945	0.256 (inactive)	0.084 (inactive)	-0.533 (inactive)	0.773 (inactive)	-0.147 (inactive)	0.482 (inactive)	0.282 (inactive)	0.639	0.0512	0.517 (inactive)	0.702	-1.88	-2.88 (inactive)	-0.0741 (inactive)	0.364 (inactive)
C=C(CCCC)/C(=C/C[C@H](OC(C)=O)c1cccc(OCCO)c1)c1cc(C(=O)OC)ccc1OC	2.33	-0.456 (inactive)	1.44 (inactive)	-0.989 (inactive)	0.473 (inactive)	-0.515 (inactive)	1.85 (inactive)	1.34 (inactive)	1.43	-0.0297	0.0894 (inactive)	-0.185	-2.35	-4.24 (inactive)	0.0786 (inactive)	0.307 (inactive)
C=CCOC(=O)[C@H]1[C@@H]2C(=O)O[C@@H](c3ccccc3)[C@@H](c3ccccc3)N2[C@@H](c2ccc(OCCOC(=O)[C@@H]3C[C@@H]4C(=O)N[C@@H](CC(C)C)C(=O)N4[C@@H]3c3ccc(O)cc3)cc2)[C@]12C(=O)Nc1ccc(I)cc12	-1.11	0.637 (inactive)	-0.0917 (inactive)	-1.41 (inactive)	2.94 (inactive)	-0.628 (inactive)	0.214 (inactive)	1.3 (inactive)	0.518	-0.0232	1.47 (inactive)	0.788	-1.79	0.999 (inactive)	-0.654 (inactive)	0.112 (inactive)
COCCOC(=O)N1C(=O)[C@@]2(c3cc(C#CC4(O)CCCCCC4)ccc31)[C@H](c1ccccc1OCCO)N1[C@H](c3ccccc3)[C@H](c3ccccc3)OC(=O)[C@H]1[C@@H]2C(=O)N1CCCCCCC1	-0.0209	2.15 (inactive)	-0.303 (inactive)	0.0767 (inactive)	2.05 (inactive)	2.76 (inactive)	-0.225 (inactive)	0.003 (inactive)	-0.444	0.0483	1.86 (inactive)	0.727	-1.93	3.98 (inactive)	-0.531 (inactive)	-0.561 (inactive)
C/C=C/CN(C(=O)C#Cc1ccccc1)[C@H](CO[Si](C)(C)C(C)(C)C)c1ccccc1	0.704	-0.161 (inactive)	1.79 (inactive)	-3.11 (inactive)	-0.966 (inactive)	-0.36 (inactive)	2 (inactive)	0.846 (inactive)	3.51	-0.193	-0.617 (inactive)	-0.109	-2.04	1.99 (inactive)	-0.288 (inactive)	-0.0994 (inactive)
CCCC[C@H]1OB(O)C[C@H]2C1=C(C)C[C@H]1C(=O)C=CC(=O)[C@H]12	-0.559	-17.6 (active)	-1 (inactive)	-2.54 (inactive)	0.318 (inactive)	0.128 (inactive)	-0.449 (inactive)	-0.316 (inactive)	-0.312	-0.188	0.656 (inactive)	0.229	-0.0202	-6.4 (inactive)	0.217 (inactive)	-0.0819 (inactive)
Cc1ccc(F)cc1S(=O)(=O)N[C@@H]1CCN(Cc2ccc3[nH]ccc3c2)C1	-1.14	-2.59 (inactive)	-0.946 (inactive)	-0.203 (inactive)	-0.189 (inactive)	-0.773 (inactive)	-1.37 (inactive)	-4.18 (inactive)	-0.73	-0.144	-0.0141 (inactive)	0.261	-1.3	-4.14 (inactive)	0.29 (inactive)	-0.075 (inactive)
CCCC[C@@H]1C[C@H]1[C@@H](NC(=O)c1ccc(C(F)(F)F)cc1)c1ccc(C(=O)OC)cc1	1.51	0.146 (inactive)	0.444 (inactive)	-0.0667 (inactive)	1.02 (inactive)	1.02 (inactive)	0.909 (inactive)	0.787 (inactive)	0.971	0.209	-0.0437 (inactive)	0.368	-0.557	-0.759 (inactive)	0.894 (inactive)	0.397 (inactive)
CC(C)CNC(=O)[C@@H]1c2ccccc2C(=O)N(C2Cc3ccccc3C2)[C@H]1c1ccc(CO)cc1	0.98	-0.283 (inactive)	0.76 (inactive)	-0.417 (inactive)	0.444 (inactive)	-1.09 (inactive)	0.725 (inactive)	1.03 (inactive)	1.4	-0.109	0.45 (inactive)	0.509	0.134	-2.36 (inactive)	-0.281 (inactive)	-0.121 (inactive)
CC(C)C[C@H]1NC(=O)[C@@]23C(=O)N[C@@H](Cc4ccccc4)C2[C@H](C)[C@@]2(C)O[C@H]2C3/C=C/C/C=C\CNC(=O)[C@@H]2CCCN2C1=O (stereo partly drawn)	-0.706	-1.43 (inactive)	-0.0195 (inactive)	-0.742 (inactive)	0.352 (inactive)	-0.162 (inactive)	-0.467 (inactive)	-0.0699 (inactive)	0.476	0.155	1.73 (inactive)	0.0626	1.18	-5.47 (inactive)	0.216 (inactive)	0.162 (inactive)
NCCCC[C@@H]1NC(=O)[C@H]2C[C@@H](C(=O)NCc3ccc(F)cc3)[C@@H](c3ccc(O)cc3)N2C1=O	0.175	1.15 (inactive)	0.247 (inactive)	-0.17 (inactive)	0.174 (inactive)	1.02 (inactive)	0.207 (inactive)	-0.277 (inactive)	0.191	0.226	2.07 (inactive)	0.563	0.338	-4.42 (inactive)	-0.52 (inactive)	-0.367 (inactive)
CC(C)CNC(=O)[C@@]1(C)c2ccccc2C(=O)N(Cc2cc(F)cc(C(F)(F)F)c2)[C@H]1c1ccc(CO)cc1	-0.201	-0.3 (inactive)	0.919 (inactive)	-0.0555 (inactive)	1.22 (inactive)	-0.167 (inactive)	0.167 (inactive)	0.137 (inactive)	0.489	-0.208	2.74 (inactive)	0.467	-0.586	-3.51 (inactive)	-0.143 (inactive)	0.0394 (inactive)
CN1C(=O)[C@]2(CCC(=O)OC(C)(C)C)N=C(c3ccc(OCCCO)cc3)O[C@@H]2c2ccccc21	0.476	0.997 (inactive)	-1.67 (inactive)	0.42 (inactive)	-0.441 (inactive)	1.09 (inactive)	1.01 (inactive)	0.679 (inactive)	-1.56	0.312	0.0974 (inactive)	0.654	-1.56	-5.26 (inactive)	-0.0356 (inactive)	0.25 (inactive)
